For 40 molecules, ΔTm results are on record in ChEMBL document CHEMBL5308504, “Tm Shift (DSF) assay results for EUbOPEN Chemogenomics Library” (2023).

SMILES strings stand for the structures.

The test concerns the target Bromodomain-containing protein 4 (Homo sapiens) (UniProt O60885). As to conditions: Compound concentration 20.0 uM, Protein concentration 2.0 uM, Result type QC Liability.
As usually defined, the ΔTm is the change in melting temperature against a reference sample. For `C=C[C@@]12CCc3cc(O)ccc3[C@H]1CC[C@@]1(C)[C@H]2CC[C@@H]1O`, the ΔTm amounted to 0.82 °C.

For the molecule `O=C(NCCN1CCC2(CC1)C(=O)NCN2c1cccc(F)c1)c1ccc2ccccc2c1`, the thermal shift (ΔTm) is -0.54 °C.

On to `Cn1ncc(-c2nc(N[C@H]3CC[C@H](N)CC3)ncc2Cl)c1CC1CC1`, for which the ΔTm was -0.39 °C.

With `C=CC(=O)Nc1ccc2[nH]c(=O)n(C3CCN(Cc4ccc(-c5ccc6c(c5)NC(=O)CO6)cc4)CC3)c2c1`, the ΔTm is 0.27 °C.

For the molecule `Cc1ccc2c(N)c(C(=O)NC3CCc4cc(N5CC6CCC(C5)N6)ccc4C3)sc2n1` (stereo not given), the ΔTm was -0.53 °C.

Take `COc1nc2ccc([C@@](O)(c3ccc(Cl)cc3)c3cncn3C)cc2c(Cl)c1Cc1ccc(-n2cccn2)cc1`: the shift in melting temperature (ΔTm) is -0.83 °C.

On to `Clc1ccccc1C(c1ccccc1)(c1ccccc1)n1cccn1`, for which the ΔTm is -0.07 °C.

On to `Cc1cc(Cl)ccc1S(=O)(=O)NC[C@H]1C2CCC(CC2)[C@@H]1/C=C\CCCC(=O)O`, for which the thermal shift (ΔTm) is -1.69 °C.

For the molecule `Cc1nnc2n1-c1sc3c(c1C(c1ccccc1Cl)=NC2)CC(C(=O)N1CCOCC1)C3` (stereo not given), the shift in melting temperature (ΔTm) worked out at 0.62 °C.

Take `CO[C@H](C)CN1CC[C@@]2(C)c3ccc(O)cc3C[C@@H]1C2(C)C`: the shift in melting temperature (ΔTm) was -0.17 °C.

For the molecule `CCOP(=O)(OCC)C(=Cc1cc(C(C)(C)C)c(O)c(C(C)(C)C)c1)P(=O)(OCC)OCC`, the ΔTm is -3.19 °C.

As to `C=CC(=O)Nc1cc(-c2nn(C3CCC(N4CCN(C(C)=O)CC4)CC3)c3ncnc(N)c23)ccc1Oc1ccccc1` (stereo not given), the ΔTm was -0.22 °C.

For the molecule `O=C1CCC(N2Cc3cc(CNC(=O)C(F)(F)c4ccc(Cl)cc4)ccc3C2=O)C(=O)N1` (stereo not given), the shift in melting temperature (ΔTm) is -1.23 °C.

In the case of `Cc1nnc2n1-c1sc3c(c1C(c1ccccc1Cl)=NC2)C[C@@H](C(=O)N1CCOCC1)C3`, the thermal shift (ΔTm) was found to be 1.2 °C.

For the molecule `CNC(=O)c1cc(C(=O)NC2CC2)cn(Cc2ccccc2)c1=O`, the thermal shift (ΔTm) is -1.08 °C.

On to `C[C@@H]1CC[C@@]2(OC1)O[C@H]1[C@@H](O)[C@H]3[C@@H]4CC[C@H]5C[C@@H](O[C@@H]6O[C@H](CO)[C@H](O[C@@H]7O[C@H](CO)C(O)[C@H](O[C@@H]8OC[C@@H](O)[C@H](O)[C@H]8O)[C@H]7O[C@@H]7O[C@H](CO)[C@H](O)[C@H](O[C@@H]8O[C@H](CO)[C@@H](O)[C@H](O)[C@H]8O)[C@H]7O)[C@H](O)[C@H]6O)[C@H](O)C[C@]5(C)[C@H]4CC[C@]3(C)[C@H]1[C@@H]2C` (stereo not given in full), for which the thermal shift (ΔTm) was -1.87 °C.

As for `C[C@H](CCC(=O)O)[C@H]1CC[C@H]2[C@@H]3[C@@H](O)C[C@@H]4C[C@H](O)CC[C@]4(C)[C@H]3CC[C@]12C`, the ΔTm is -2.97 °C.

For `CNc1nc(-c2cc(C(=O)N3CCN(Cc4ccc(Cl)cc4)CC3)c(Cl)cn2)cs1`, the ΔTm worked out at 0.71 °C.

For the molecule `CO[C@H](C)CN1CC[C@]2(C)c3cccc(O)c3C[C@H]1C2(C)C`, the shift in melting temperature (ΔTm) was -1.2 °C.

Turning to `CN1CCN(C(=O)Cc2ccc(N/C(=C3\C(=O)Nc4cc(Cl)ccc43)c3ccccc3)cc2)CC1`, the ΔTm was -3.18 °C.

Take `CC[C@H]1[C@@H](O)[C@@H]2[C@H](CC[C@]3(C)[C@@H]([C@H](C)CCC(=O)O)CC[C@@H]23)[C@@]2(C)CC[C@@H](O)C[C@@H]12`: the ΔTm is -3.05 °C.

In the case of `CCC(=O)O[C@@H](OP(=O)(CCCCc1ccccc1)CC(=O)N1C[C@H](C2CCCCC2)C[C@H]1C(=O)O)C(C)C` (stereo not given in full), the ΔTm was -0.8 °C.

As to `CCCn1cc(-c2cc(C3C(=O)N(CC)c4ccc(C(F)(F)F)cc4N(c4ccccc4)C3=O)cc(OC)c2O)cn1` (stereo not given), the ΔTm was found to be 1.56 °C.

Take `C[C@@H](CN1CC[C@@]2(C)c3cccc(O)c3C[C@@H]1C2(C)C)OCc1ccccc1`: the thermal shift (ΔTm) was -0.17 °C.

Take `CS(=O)(=O)c1ccc(-c2cnc(N)c(C(=O)Nc3ccccc3)n2)cc1`: the ΔTm was found to be 0.79 °C.

As for `Cc1nnc2n1-c1sc(CCC(=O)N3CCOCC3)cc1C(c1ccccc1Cl)=NC2`, the shift in melting temperature (ΔTm) is -0.19 °C.

In the case of `CO[C@@H](C)CN1CC[C@]2(C)c3cc(O)ccc3C[C@H]1C2(C)C`, the ΔTm was -1.9 °C.

As for `COc1ccc(OC(=O)N(CC(=O)O)Cc2ccc(OCCc3nc(-c4ccccc4)oc3C)cc2)cc1`, the ΔTm is -4.38 °C.

On to `OCC1OC(n2cnc3cc(Cl)c(Cl)cc32)C(O)C1O` (stereo not given), for which the ΔTm turned out to be 0.7 °C.

For `C=CC(=O)N1CCC[C@@H](n2nc(-c3ccc(Oc4ccccc4)cc3)c3c(N)ncnc32)C1`, the shift in melting temperature (ΔTm) is -4.44 °C.

As to `COP(=O)(CCC(N)C(=O)O)Oc1cccc(CC(=O)O)c1` (stereo not given), the thermal shift (ΔTm) is -0.52 °C.

In the case of `COc1ccc(-n2nc(C(F)(F)F)cc2-c2ccc(Cl)cc2)cc1`, the ΔTm is -1.21 °C.

For the molecule `CCN(CC)CCO[C@H]1CC[C@@]2(C)C(=CC[C@@H]3[C@@H]2CC[C@]2(C)C(=O)CC[C@@H]32)C1`, the ΔTm was -1.53 °C.

On to `C[C@@H](CO)CCC[C@@H](C)[C@H]1CC[C@H]2[C@@H]3CC=C4C[C@@H](O)CC[C@]4(C)[C@H]3CC[C@]12C`, for which the ΔTm is -3.47 °C.

Consider `C[C@]12CC[C@@H]3c4ccc(C(N)=O)cc4CC[C@H]3[C@@H]1CC=C2c1cncc(F)c1`, for which the ΔTm was 0 °C.

For the molecule `N[C@H](C(=O)O)[C@@H]1CC(Cl)=NO1`, the ΔTm was -0.13 °C.

For the molecule `Cc1nnc2n1-c1sc3c(c1C(c1ccccc1Cl)=NC2)C[C@H](C(=O)N1CCOCC1)C3`, the ΔTm is -0.46 °C.

Consider `CCN1C(=O)C(c2cccc(C(=O)O)c2)C(=O)N(c2ccccc2)c2cc(C(F)(F)F)ccc21` (stereo not given), for which the ΔTm is -0.84 °C.

As for `C[C@H](CCC(=O)O)[C@H]1CC[C@H]2[C@@H]3CC[C@@H]4C[C@H](O)CC[C@]4(C)[C@H]3CC[C@]12C`, the ΔTm was -7.72 °C.

Take `CN(C(=O)CCOCCOCCOCCOCCNc1cccc2c1C(=O)N(C1CCC(=O)NC1=O)C2=O)[C@H]1CC[C@@]2(C)[C@@H](CC[C@@H]3[C@@H]2CC[C@]2(C)[C@@H](c4ccc5ccncc5c4)CC[C@@H]32)C1` (stereo not given in full): the shift in melting temperature (ΔTm) was -2.19 °C.
